Among the data in PubChem BioAssay (NCI) are growth inhibition values, retold here.

Assay [1] in a line: NCI Yeast Anticancer Drug Screen. Data for the rad50 strain (AID 155).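 Note: 0% = growth of vehicle-only cultures of the same strain.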 The note with it: S. cerevisiae rad50 strain growth inhibition, hits give high values. A digest of the protocol:
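Yeast carrying a defined DNA repair defect were exposed to test compounds, and growth was compared with vehicle-treated controls to give percent inhibition.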

Assay [2] in a line: NCI Yeast Anticancer Drug Screen. Data for the mec2-1 strain (AID 157). The note with it: S. cerevisiae mec2-1 strain, hits give high values. A digest of the protocol: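 Strain: mec2-1 (DNA repair/cell cycle alteration). Compound exposure, then growth measured; inhibition expressed relative to vehicle.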
A short description of assay [3]: NCI Yeast Anticancer Drug Screen. Data for the sgs1 mgt1 strain (AID 161).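 Note: 0% = growth of cultures given vehicle only.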 The note with it: S. cerevisiae sgs1 mgt1 strain, hits give high values. A digest of the protocol:
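Mutant yeast exposed to compound; growth scored against vehicle-only wells.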

Assay [4] can be described thus: NCI Yeast Anticancer Drug Screen. Data for the cln2 rad14 strain (AID 165).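 Note: 0% = growth equal to vehicle treated cultures.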 The note with it: S. cerevisiae cln2 rad14 strain, hits give high values. In outline:
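Compounds are applied to the cln2 rad14 yeast strain, and growth is then compared with that of vehicle-treated cultures to give inhibition.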

A short description of assay [5]: NCI Yeast Anticancer Drug Screen. Data for the bub3 strain (AID 167). The note with it: S. cerevisiae bub3 mutant strain, hits give high values. In outline:
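Compounds were applied to a genetically altered yeast strain carrying a cell-cycle control defect. Growth inhibition was scored against vehicle-treated controls.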

Assay [6] can be described thus: NCI Yeast Anticancer Drug Screen. Data for the mlh1 rad18 strain (AID 175). The note with it: S. cerevisiae mlh1 rad18 strain growth inhibition, hits give high values. A digest of the protocol: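 Read-out is yeast growth inhibition, calculated against vehicle-only controls. The compound was applied to a strain engineered with DNA damage repair alterations.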
[7] abbreviates: at 5.0 µM (retest, dose inferred, filed as 0.5).
Where [8] appears, read: at 50.0 µM (retest, dose inferred, filed as 5.0).

Structures are written as SMILES. The panel holds about 79,000 compounds, 15% with a hit somewhere; the sample as a whole holds those more often. A number with no mark means an inactive call. Active and inactive are the calls of the source. Cut-off read from the data, not from the text of the source: active = growth inhibition above about 70%; inactive = the rest.

On to `C(/C=C/CC=Nc1ccccc1)=Nc1ccccc1`, for which the growth inhibition was 3% in assay [1] (setting [7]); 4% in assay [1] (setting [8]); 4.4% in assay [1] (at 50.0 µM); 2% in assay [2] (setting [7]); 3% in assay [2] (setting [8]); 30.6% in assay [2] (at 50.0 µM). Further, the growth inhibition is 0% in assay [3] (setting [7]); 6% in assay [3] (setting [8]); 12.1% in assay [3] (at 50.0 µM); -4% in assay [4] (setting [7]); -4% in assay [4] (setting [8]); 42.2% in assay [4] (at 50.0 µM). In addition, the growth inhibition is -4% in assay [5] (setting [7]); -3% in assay [5] (setting [8]); -7.75% in assay [5] (at 50.0 µM); 7% in assay [6] (setting [7]); 3% in assay [6] (setting [8]); -29.7% in assay [6] (at 50.0 µM).

For the compound `O=C1c2ccc(O)c(O)c2C(=O)c2c(O)ccc(O)c21`, the growth inhibition in assay [1] (setting [7]) was 84% (active); in assay [1] (setting [8]), 95% (active); in assay [1] (at 50.0 µM) it was 73.2% (active); in assay [2] (setting [7]), 74% (active); in assay [2] (setting [8]), 95% (active); in assay [2] (at 50.0 µM) it was 55.5%. Besides, the growth inhibition in assay [3] (setting [7]) was 92% (active); in assay [3] (setting [8]), 95% (active); in assay [3] (at 50.0 µM) it was 67.6%; in assay [4] (setting [7]), 34%; in assay [4] (setting [8]), 93% (active); in assay [4] (at 50.0 µM), 56%. The growth inhibition in assay [5] (setting [7]) is 85% (active); in assay [5] (setting [8]) it was 93% (active); in assay [5] (at 50.0 µM) it was 72% (active); in assay [6] (setting [7]) it was 91% (active); in assay [6] (setting [8]), 95% (active); in assay [6] (at 50.0 µM), 77.8% (active).

Take `COc1ccc(/C(=C/CN2CCC3CCC(C3)C2)c2ccccc2)cc1` (stereo not given): the growth inhibition was -3% in assay [1] (setting [7]); -17% in assay [1] (setting [8]); 40.9% in assay [1] (at 50.0 µM); 5% in assay [2] (setting [7]); -11% in assay [2] (setting [8]); 14.6% in assay [2] (at 50.0 µM). The growth inhibition in assay [3] (setting [7]) was -31%; in assay [3] (setting [8]) it was -27%; in assay [3] (at 50.0 µM), 50.8%; in assay [4] (setting [7]), -6%; in assay [4] (setting [8]), -19%; in assay [4] (at 50.0 µM) it was 12.9%. The growth inhibition is -3% in assay [5] (setting [7]); 11% in assay [5] (setting [8]); 17.6% in assay [5] (at 50.0 µM); -13% in assay [6] (setting [7]); -34% in assay [6] (setting [8]); 12.7% in assay [6] (at 50.0 µM).

Take `ClC(Cl)(Cl)C(NCCN1CCOCC1)c1ccccc1` (stereo not given): the growth inhibition in assay [1] (setting [7]) is 99% (active); in assay [1] (setting [8]), 88% (active); in assay [1] (at 50.0 µM) it was 80% (active); in assay [2] (setting [7]), 100% (active); in assay [2] (setting [8]), 99% (active); in assay [2] (at 50.0 µM), 61.7%. Moreover, the growth inhibition in assay [3] (setting [7]) was 100% (active); in assay [3] (setting [8]) it was 98% (active); in assay [3] (at 50.0 µM), 84.5% (active); in assay [4] (setting [7]), 66%; in assay [4] (setting [8]), 55%; in assay [4] (at 50.0 µM), 78.8% (active). Besides, the growth inhibition in assay [5] (setting [7]) is 98% (active); in assay [5] (setting [8]), 97% (active); in assay [5] (at 50.0 µM), 66.3%; in assay [6] (setting [7]), 99% (active); in assay [6] (setting [8]), 98% (active); in assay [6] (at 50.0 µM), 78.7% (active).

`COc1ccc(C(c2ccc(OC)c(OC)c2)C(Cl)(Cl)Cl)cc1OC`: the growth inhibition in assay [1] (setting [7]) is 3%; in assay [1] (setting [8]), 94% (active); in assay [1] (at 50.0 µM), 89.5% (active); in assay [2] (setting [7]) it was 8%; in assay [2] (setting [8]), 96% (active); in assay [2] (at 50.0 µM), 93.4% (active). In addition, the growth inhibition in assay [3] (setting [7]) is 6%; in assay [3] (setting [8]), 95% (active); in assay [3] (at 50.0 µM), 94% (active); in assay [4] (setting [7]) it was 8%; in assay [4] (setting [8]), 94% (active); in assay [4] (at 50.0 µM), 86% (active). Besides, the growth inhibition in assay [5] (setting [7]) is 3%; in assay [5] (setting [8]), 97% (active); in assay [5] (at 50.0 µM) it was 88.5% (active); in assay [6] (setting [7]) it was 6%; in assay [6] (setting [8]), 94% (active); in assay [6] (at 50.0 µM), 92.4% (active).

For the compound `Cc1ccc(Sc2ccc3ccccc3n2)cc1`, the growth inhibition in assay [1] (setting [7]) is 2%; in assay [1] (setting [8]), -34%; in assay [1] (at 50.0 µM) it was 36%; in assay [2] (setting [7]) it was -3%; in assay [2] (setting [8]) it was 46%; in assay [2] (at 50.0 µM) it was 37.5%. For the same compound, the growth inhibition in assay [3] (setting [7]) is 15%; in assay [3] (setting [8]), 37%; in assay [3] (at 50.0 µM), 50.2%; in assay [4] (setting [7]), -18%; in assay [4] (setting [8]), -24%; in assay [4] (at 50.0 µM) it was 50.2%. Also, the growth inhibition in assay [5] (setting [7]) was 1%; in assay [5] (setting [8]), 30%; in assay [5] (at 50.0 µM), 67%; in assay [6] (setting [7]) it was 0%; in assay [6] (setting [8]) it was 18%; in assay [6] (at 50.0 µM) it was 2.25%.

In the case of `Oc1c(Cl)c(Cl)c2ncccc2c1Cl`, the growth inhibition is 14% in assay [1] (setting [7]); 13% in assay [1] (setting [8]); 55.8% in assay [1] (at 50.0 µM); 10% in assay [2] (setting [7]); 13% in assay [2] (setting [8]); -8.8% in assay [2] (at 50.0 µM). For the same compound, the growth inhibition in assay [3] (setting [7]) is 11%; in assay [3] (setting [8]), 15%; in assay [3] (at 50.0 µM), 49%; in assay [4] (setting [7]) it was 4%; in assay [4] (setting [8]) it was 5%; in assay [4] (at 50.0 µM), -26.4%. Also, the growth inhibition in assay [5] (setting [7]) is 5%; in assay [5] (setting [8]), 37%; in assay [5] (at 50.0 µM), 48.6%; in assay [6] (setting [7]) it was 7%; in assay [6] (setting [8]), 12%; in assay [6] (at 50.0 µM) it was 45.5%.

As for `CCN(CC)CCNc1c(O)cc(C)c2sc3ccccc3c(=O)c12`, the growth inhibition in assay [1] (setting [7]) was 18%; in assay [1] (setting [8]), 95% (active); in assay [1] (at 50.0 µM), 98.5% (active); in assay [2] (setting [7]), 10%; in assay [2] (setting [8]) it was 94% (active); in assay [2] (at 50.0 µM), 99% (active). The growth inhibition is 7% in assay [3] (setting [7]); 98% (active) in assay [3] (setting [8]); 98.8% (active) in assay [3] (at 50.0 µM); 11% in assay [4] (setting [7]); 84% (active) in assay [4] (setting [8]); 96.8% (active) in assay [4] (at 50.0 µM). For the same compound, the growth inhibition in assay [5] (setting [7]) was 3%; in assay [5] (setting [8]) it was 84% (active); in assay [5] (at 50.0 µM), 97.2% (active); in assay [6] (setting [7]), 2%; in assay [6] (setting [8]), 96% (active); in assay [6] (at 50.0 µM) it was 98.3% (active).

`O=C1C2C3C=CC(C3)C2C(=NS(=O)(=O)c2ccccc2)C2C3C=CC(C3)C12` (stereo not given): the growth inhibition in assay [1] (setting [7]) was -33%; in assay [1] (setting [8]), 9%; in assay [1] (at 50.0 µM), 84.7% (active); in assay [2] (setting [7]), -2%; in assay [2] (setting [8]), 0%; in assay [2] (at 50.0 µM), 89.8% (active). In addition, the growth inhibition is 3% in assay [3] (setting [7]); 14% in assay [3] (setting [8]); 91.4% (active) in assay [3] (at 50.0 µM); -1% in assay [4] (setting [7]); -3% in assay [4] (setting [8]); 22.1% in assay [4] (at 50.0 µM). The growth inhibition is -2% in assay [5] (setting [7]); 4% in assay [5] (setting [8]); 53% in assay [5] (at 50.0 µM); 28% in assay [6] (setting [7]); 12% in assay [6] (setting [8]); 72.5% (active) in assay [6] (at 50.0 µM).

On to `O=c1[nH]c2cc(Cl)ccc2nc1/C=C(\O)c1ccccn1`, for which the growth inhibition in assay [1] (setting [7]) was 20%; in assay [1] (setting [8]), 79% (active); in assay [1] (at 50.0 µM) it was 60%; in assay [2] (setting [7]) it was 7%; in assay [2] (setting [8]), 49%; in assay [2] (at 50.0 µM), 37.8%. The growth inhibition in assay [3] (setting [7]) was 8%; in assay [3] (setting [8]), 71% (active); in assay [3] (at 50.0 µM), 74.8% (active); in assay [4] (setting [7]) it was 8%; in assay [4] (setting [8]), 64%; in assay [4] (at 50.0 µM), 34.1%. The growth inhibition in assay [5] (setting [7]) was 21%; in assay [5] (setting [8]) it was 27%; in assay [5] (at 50.0 µM), 44.5%; in assay [6] (setting [7]), -1%; in assay [6] (setting [8]), 82% (active); in assay [6] (at 50.0 µM), 88% (active).
